Data published in the supplement of paper PMC13380429.
Counter-ions that a name gives are not always drawn.

Test system: Vero E6 infected with SARS-CoV-2
Assay: inhibition of SARS-CoV-2 cytopathic effect; higher = more antiviral protection, active = above 15
Details: 48 h

Measured: inhibition of SARS-CoV-2 cytopathic effect

COc1cc(C(=O)NCC2(N(C)C)CCCC2)cc(OC)c1OCc1ccccc1
inactive: 1 nM 0.5% | 8.33 nM 4.04% | 100 nM 5.81% | 833.33 nM -2.21% | 10000 nM -8%

Cc1noc2c1-c1ccccc1C(c1ccc(Cl)cc1)=N[C@H]2CC(N)=O
inactive: 1 nM -3.02% | 8.33 nM 0.61% | 100 nM -3.13% | 833.33 nM 0.14% | 10000 nM -11.1%

CC(=O)SC[C@@H](C)C(=O)N1CCC[C@H]1C(=O)N[C@@H](Cc1ccccc1)C(=O)O [alacepril]
inactive: 1 nM -1.69% | 8.33 nM 0.59% | 100 nM 0.98% | 833.33 nM -1.33% | 10000 nM -0.44%

CC1(C)Cc2c(-c3ccccc3)c(-c3ccc(Cl)cc3)c(CC(=O)O)n2C1 [licofelone]
inactive: 1 nM -2.87% | 8.33 nM 2.92% | 100 nM 4.49% | 833.33 nM 3.45% | 10000 nM 2.49%

COc1cc2c(cc1OCCCN1CCCC1)N=C(N)C21CCC1
inactive: 1 nM -1.51% | 8.33 nM 0.76% | 100 nM 0.57% | 833.33 nM 1.84% | 10000 nM 1.55%

C[C@H]1O[C@@H](Oc2c(-c3cc(O)c(O)c(O)c3)oc3cc(O)cc(O)c3c2=O)[C@@H](O)[C@@H](O)[C@@H]1O [myricitrin]
inactive: 1 nM 0.43% | 8.33 nM -0.53% | 100 nM 0.85% | 833.33 nM -1.02% | 10000 nM -1.34%

CC(C)[C@H](C(=O)Nc1ccc(C(=O)NO)cc1)c1ccccc1
inactive: 1 nM 3.84% | 8.33 nM 0.31% | 100 nM -0.75% | 833.33 nM 1.02% | 10000 nM 0.89%

COc1cccc(Nc2ncnn3ccc(CN4CC[C@@H](N)[C@H](O)C4)c23)c1
inactive: 1 nM -0.26% | 8.33 nM 0.1% | 100 nM -6.81% | 833.33 nM -16.4% | 10000 nM -22.6%

C=CCc1ccc(O)c(-c2cc(CC=C)ccc2O)c1 [magnolol]
inactive: 1 nM -1.26% | 8.33 nM 1.55% | 100 nM 1.32% | 833.33 nM -2.87% | 10000 nM -1.19%

COC(=O)[C@@H](N)CS [mecysteine]
inactive: 1 nM 2.04% | 8.33 nM -0.66% | 100 nM -0.44% | 833.33 nM 2.25% | 10000 nM 2.07%

CO[C@H]1[C@H](O)[C@@H](O)[C@@H](O)[C@H](O)[C@@H]1O [pinitol]
inactive: 1 nM 0.84% | 8.33 nM -0.26% | 100 nM -2.68% | 833.33 nM -0.47% | 10000 nM 1.55%

Cc1csc2c(N[C@@H](C)CN3CCN(S(=O)(=O)c4ccc(Cl)c(Cl)c4)CC3)ncnc12 [LPA2-antagonist-1]
inactive: 1 nM -0.43% | 8.33 nM -0.37% | 100 nM 1.73% | 833.33 nM 1.34% | 10000 nM 5.53%

CO[C@H]1C[C@H](O[C@@H]2/C(C)=C/C[C@@H]3C[C@@H](C[C@]4(CC[C@H](C)[C@@H](C5CCCCC5)O4)O3)OC(=O)[C@@H]3C=C(C)/C(=N/O)[C@H]4OC/C(=C\C=C\[C@@H]2C)[C@]43O)O[C@@H](C)[C@@H]1O [selamectin]
active: 10000 nM 16.1%
inactive: 1 nM -1.61% | 8.33 nM 0.4% | 100 nM -0.73% | 833.33 nM 2.72%

Cc1cccc(-c2[nH]c(CNc3ccccc3F)nc2-c2ccc3ncnn3c2)n1
inactive: 1 nM 0.31% | 8.33 nM 3.47% | 100 nM 1.38% | 833.33 nM 1.08% | 10000 nM 2.46%

O=c1sn(-c2cccc3ccccc23)c(=O)n1Cc1ccccc1 [tideglusib]
inactive: 1 nM -1.59% | 8.33 nM -1.6% | 100 nM -1.32% | 833.33 nM 0.87% | 10000 nM -0.03%

CCn1c2ccccc2c2cc(CNC)ccc21
inactive: 1 nM 4.22% | 8.33 nM 4.54% | 100 nM -0.29% | 833.33 nM -0.75% | 10000 nM -3.22%

CC1(C)CCC(C)(C)c2c1cc(C(=O)Nc1cc(F)c(C(=O)O)c(F)c1)c(O)c2Cl
inactive: 1 nM -1.01% | 8.33 nM -0.71% | 100 nM 0.11% | 833.33 nM 2.72% | 10000 nM 3.26%

CC(=O)O[C@]1(C(C)=O)CC[C@H]2[C@@H]3C[C@H](C)C4=CC(=O)C=C[C@]4(C)[C@@]3(F)[C@@H](O)C[C@@]21C [fluorometholone-acetate]
inactive: 1 nM 0.25% | 8.33 nM 0.86% | 100 nM -0.18% | 833.33 nM 0.37% | 10000 nM -0.24%

CCOC(=O)[C@H](CCc1ccccc1)N[C@@H](C)C(=O)N1Cc2cc(OC)c(OC)cc2C[C@H]1C(=O)O [moexipril]
inactive: 1 nM -1.91% | 8.33 nM 1.34% | 100 nM -0.63% | 833.33 nM -0.22% | 10000 nM 0.1%

CCSC(=N)N [EIT-hydrobromide]
inactive: 1 nM 0.03% | 8.33 nM -1.2% | 100 nM -0.94% | 833.33 nM -0.69% | 10000 nM -1.4%

Nc1ccc(C(=O)O)cc1 [potassium-p-aminobenzoate]
inactive: 1 nM -5.31% | 8.33 nM -2.38% | 100 nM -5.27% | 833.33 nM -0.2% | 10000 nM -5%

CN1CCN(c2c(F)cc3c(=O)c(C(=O)O)cn4c3c2SCC4)CC1 [rufloxacin]
inactive: 1 nM 0.11% | 8.33 nM -1.78% | 100 nM 0.94% | 833.33 nM 1.64% | 10000 nM -3.47%

N#Cc1ccccc1OCC(O)CNCCNC(=O)Nc1ccccc1 (stereo not given)
inactive: 1 nM 0.6% | 8.33 nM 0.87% | 100 nM -0.54% | 833.33 nM 0.35% | 10000 nM -2.72%

O=C(O)[C@H](CC(=O)N1C[C@H]2CCCC[C@H]2C1)Cc1ccccc1 [mitiglinide]
inactive: 1 nM -0.3% | 8.33 nM -1.42% | 100 nM -1.04% | 833.33 nM -1.17% | 10000 nM 1.67%

COc1ccc(-c2oc3c(CC=C(C)C)c(O)cc(O)c3c(=O)c2O)cc1 [icaritin]
inactive: 1 nM -1.11% | 8.33 nM 0.17% | 100 nM 0.02% | 833.33 nM -0.36% | 10000 nM 2.24%

O=C1NC(=S)NC(=O)C1C(=O)Nc1ccccc1 [merbarone]
inactive: 1 nM -0.86% | 8.33 nM -1.86% | 100 nM -0.15% | 833.33 nM -0.03% | 10000 nM 1.95%

COc1ccccc1OC(=O)c1ccccc1OC(C)=O [guacetisal]
inactive: 1 nM -0.24% | 8.33 nM -1.18% | 100 nM 1.85% | 833.33 nM 4.31% | 10000 nM -0.68%

O=C(NC(=O)c1c(F)cccc1Cl)NC1c2ccccc2-c2ccccc21
inactive: 1 nM -0.23% | 8.33 nM -0.67% | 100 nM 1.6% | 833.33 nM 2.13% | 10000 nM 0.4%

O=c1cc(-c2ccc(O)c(O)c2)oc2cc(O)cc(O)c12 [luteolin]
inactive: 1 nM 1.96% | 8.33 nM 0.53% | 100 nM -1.61% | 833.33 nM -0.15% | 10000 nM 7.72%

C=C1CC[C@H](O)C/C1=C/C=C1\CCC[C@]2(C)[C@@H]([C@H](C)/C=C/[C@H](C)C(C)C)CC[C@@H]12 [ergocalciferol]
inactive: 1 nM 0.88% | 8.33 nM 0.86% | 100 nM 0.95% | 833.33 nM 0.55% | 10000 nM 0.72%

O=C(NC(=O)c1c(F)cccc1F)Nc1cc(Cl)c(OC(F)(F)C(F)C(F)(F)F)cc1Cl (stereo not given) [lufenuron]
inactive: 1 nM 1.67% | 8.33 nM 2.18% | 100 nM -1.16% | 833.33 nM 2.95% | 10000 nM 1.2%

COC(=O)Nc1nc2cc(SC(C)C)ccc2[nH]1 [methiazole]
inactive: 1 nM 0.45% | 8.33 nM 0.55% | 100 nM 2.08% | 833.33 nM 2.73% | 10000 nM -1.24%

O=C(N/N=C/c1ccc(O)c(O)c1)c1cc2ccccc2cc1O [dynasore]
inactive: 1 nM -1.99% | 8.33 nM 1.05% | 100 nM -1.82% | 833.33 nM -0.26% | 10000 nM 0.04%

N#C/C(=C\c1cn(-c2ccccc2)c2ccccc12)C(=O)O
inactive: 1 nM -0.26% | 8.33 nM -0.12% | 100 nM -0.58% | 833.33 nM 1.6% | 10000 nM -2.52%

Nc1n[nH]c2nc3ccccc3nc12 [CDK1-5-inhibitor]
inactive: 1 nM 0.56% | 8.33 nM 0.41% | 100 nM 0.84% | 833.33 nM 0.94% | 10000 nM -3.33%

N#Cc1ccc(N2CCN(C(=O)COc3ccc4[nH]cc(CCN)c4c3)CC2)cc1 [donitriptan]
inactive: 1 nM -0.48% | 8.33 nM -0.51% | 100 nM 0.51% | 833.33 nM -0.87% | 10000 nM 1.77%

O=C1c2ccc(Nc3ccc(F)cc3F)cc2CCc2ccc(OC[C@H](O)CO)cc21 [skepinone-L]
inactive: 1 nM -0.76% | 8.33 nM -3.41% | 100 nM -5.13% | 833.33 nM -8.06% | 10000 nM -9.5%

N[C@@H](CSCCCO)C(=O)O [fudosteine]
inactive: 1 nM 0.08% | 8.33 nM 1.3% | 100 nM 0.76% | 833.33 nM 1.15% | 10000 nM -1.74%

CN1C(=O)N(c2cc(Cl)cc(Cl)c2)C(=O)[C@]12CN(c1ccc(C(=O)O)cn1)C[C@H]2c1ccc(C#N)cc1
inactive: 1 nM 1.7% | 8.33 nM 0.43% | 100 nM 1.42% | 833.33 nM 1.84% | 10000 nM 1.57%

c1ccc(-c2nc(CN3CCN(c4ncccn4)CC3)c[nH]2)cc1
inactive: 1 nM -2.28% | 8.33 nM -0.03% | 100 nM -3.72% | 833.33 nM -0.79% | 10000 nM -1.23%
